SMN2 splice enh = SMN2 splice variant enhancement; Potency, µM (doses to about 46.1 µM), for inactives: top-dose activity change, positive = activation, actives largely listed as activators; HEK293 SMN2-luciferase splicing reporter, luminescence, 30-36 h; 210,000 tested, 2.8% active; AID 1458; note: % of control where 0% means no effect; nearly all actives have a fitted effect of over 55% in size
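HEK293 cells carry an SMN2 minigene-luciferase reporter in which exon 7 inclusion puts luciferase in frame. Cells were seeded at 2000 cells/well, attached for 10-12 hours, then exposed to compounds for 30-36 hours at 37C before ONE-Glo luminescence.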
FLuc counter = inhibits or activates purified firefly luciferase, miR-21 counter-screen. P08659. purified FLuc, Km substrates, luminescence inhibition. Potency, µM (titrated, usually from 57.5 µM), inactives show top-dose activity change, negative = inhibition, actives largely listed as inhibitors. 360,000 tested, 6.9% active. AID 588342;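 note: plate controls were vehicle for no effect and reference inhibitor for full effect; nearly all actives have a fitted effect of over 55% in size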
Target sequence (P08659 whole entry, looked up): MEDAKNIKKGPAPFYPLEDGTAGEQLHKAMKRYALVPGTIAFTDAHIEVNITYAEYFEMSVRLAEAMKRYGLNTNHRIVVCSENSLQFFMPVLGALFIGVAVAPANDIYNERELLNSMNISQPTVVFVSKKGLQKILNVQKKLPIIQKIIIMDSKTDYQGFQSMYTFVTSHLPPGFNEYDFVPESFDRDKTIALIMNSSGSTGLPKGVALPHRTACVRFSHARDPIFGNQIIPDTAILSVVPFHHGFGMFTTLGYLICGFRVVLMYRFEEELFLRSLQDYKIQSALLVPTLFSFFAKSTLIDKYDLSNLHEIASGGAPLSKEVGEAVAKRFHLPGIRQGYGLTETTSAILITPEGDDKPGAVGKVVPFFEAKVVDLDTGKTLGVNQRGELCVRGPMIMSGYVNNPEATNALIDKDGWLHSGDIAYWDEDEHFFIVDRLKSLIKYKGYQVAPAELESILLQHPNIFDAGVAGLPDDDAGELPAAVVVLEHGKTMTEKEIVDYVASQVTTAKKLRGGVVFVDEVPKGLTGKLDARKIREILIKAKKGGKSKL
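Purified P. pyralis luciferase (10nM final) with 10uM D-luciferin and 10uM ATP (Km levels) in 50mM Tris acetate pH 7.5, 10mM Mg acetate, 0.01% Tween-20, 0.05% BSA; qHTS 6-point titration, ~60 µM downward; luminescence read.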
Rab9 promoter act = activates the Rab9 promoter; Potency, µM (titrated, usually from 9.22 µM), without a hit: top-dose activation, negative = inhibition, actives largely listed as activators; Huh7 Rab9 promoter-luciferase reporter, luminescence, 24 h; 320,000 tested, 2.8% active; AID 485297; note: % of control where 0% means no effect; nearly all actives have a fitted effect of over 60% in size
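Cells were plated at 1500 per well in reduced-serum medium with 10% FBS and left 2 h. Compound in DMSO was then added for 24 h at 37 °C. Reporter signal was read by luminescence after 10 min with luciferase detection reagent.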
ELG1 repair inh = ELG1-dependent DNA repair inhibition. 330,000 tested, 2.3% active. HEK293T ELG1-luciferase reporter, luminescence, 16 h; DNA damage induced by 5-fluorouridine. Potency, µM (series often up to 46.1 µM), for the others: at the highest dose activity change, negative = inhibition, most hits filed as inhibitors; note: % is set by controls: 0 for no effect and ±100 for the full control effect; nearly all actives have a fitted effect of over 55% in size
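Overnight (16 hr) co-exposure of 2,000 cells/well to 5-fluorouridine and compound at 37 °C preceded detection. Luciferase was quantified via ONE-Glo luminescence; loss of signal denotes inhibition.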
NPC1 prom act = activators of NPC1 promoter | Huh7 NPC1 promoter luciferase reporter, 24 h | Potency, µM (highest dose often 9.22 µM), for the others: at the top dose activation, usual class: activators | 320,000 tested, 2.4% active; note: % of control where 0% means no effect; nearly all actives have a fitted effect of over 60% in size
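Luminescence from an NPC1 promoter-driven luciferase reporter in stably transfected Huh7 cells was measured after 24 h compound treatment at 37 °C, followed by 10 min ambient incubation with luciferase detection reagent.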
ELG1 genotoxic = genotoxicity induction in ELG1-luciferase HEK293T cells. HEK293T ELG1-luciferase reporter, luminescence, 16 h. Potency, µM (top dose mostly 46 µM), for inactives: top-dose activity change, positive = activation, most hits filed as activators. 330,000 tested, 1.3% active; note: % of control where 0% means no effect; nearly all actives have a fitted effect of over 60% in size
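ELG1-luciferase HEK293T cells, 2,000/well; compound pinned in; 16 hr, 37 °C, 5% CO2; ONE-Glo, 30 min RT; luminescence on CCD imager.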
An asterisk follows results filed as active; ? = inconclusive; . = no result given; [ ] = dose if it differs, or a comment. Sampled rows, rich in hits. Any-hit rate of the full collection: about 9.2%. Calls come from the whole dose curve; as a rule, active = well fitted curve in the direction sought with a large enough effect; inconclusive = small, poorly fitted or top-dose-only effect, or another doubt; inactive = no such curve, though single readings can be large; an effect the other way counts as inactive or inconclusive. Potency is the fitted concentration of half-maximal effect.

SMILES	SMN2 splice enh	FLuc counter	Rab9 promoter act	ELG1 repair inh	NPC1 prom act	ELG1 genotoxic
Cc1nn2c(=O)cc(COC(=O)c3ccccc3NC(=O)C3CCCCC3)nc2s1	.	-2%	.	.	.	.
C(=N\Nc1nncc2ccccc12)/c1ccccn1	.	1.7µM*	?	?	?	0.37µM*
Cc1ccc(-c2cc(C(=O)N3CCCC(C(F)(F)F)C3)c3ccccc3n2)o1 (stereo not given)	.	12µM*	9%	11%	3%	-2%
Cc1cc(/C=C2\C(=N)N3N=CSC3=NC2=O)c(C)n1Cc1ccccc1	.	1.3µM*	?	?	?	?
COc1ccc2oc(=O)c(C(C)=O)cc2c1	-19%	6%	1%	-7%	-4%	-1%
COC(=O)Nc1ccc(SCC(=O)c2ccccc2)cc1	14%	19µM*	?	19%	17%	12%
O=C(NCc1cccs1)c1ccc(Cn2c(SCc3ccccc3)nc3cccnc32)cc1	.	6.7µM*	.	.	.	.
CCc1nnc(NS(=O)(=O)c2ccc(N/C=C/C(=O)c3ccc(C)cc3)cc2)s1	?	24µM*	-6%	25%	0%	0%
CC(C(=O)OCC(=O)c1cccc([N+](=O)[O-])c1)N1C(=O)C2C3C=CC(C3)C2C1=O (stereo not given)	.	0%	11%	-3%	2%	-2%
CCc1ccc2nc(NC(=O)c3cc(C)on3)sc2c1	?	6µM*	?	?	-5%	14%
COc1ccc(C2Nc3ccccc3C(=O)N2c2ccccc2)cc1Cn1cc([N+](=O)[O-])cn1 (stereo not given)	3%	-3%	-4%	?	2%	-4%
COc1ccc(OCC(=O)c2c(O)c3ccccc3oc2=O)cc1	.	17µM*	2%	-11%	0%	9%
CCOC(=O)CN1C(=O)S/C(=C/c2ccc(N3CCCCC3)o2)C1=O	-5%	?	-1%	14%	0%	1%
Cc1cc(C)c(CN2CCN(C(=O)Cn3ccc(N)nc3=O)CC2)c(C)c1	.	2%	-5%	12%	-7%	0%
Cn1cc(-c2nnc(-c3ccccc3)o2)c2ccccc21	2.5µM*	0.67µM*	2.2µM*	?	2.5µM*	?
CCOC(=O)c1c(C)[nH]c(N=Nc2ccccc2)c1C	4%	12µM*	?	?	?	12µM*
Cc1cn(-c2ccc(Br)cc2)[nH]c1=O	21%	?	18%	?	27%	18µM*
COc1ccccc1CCNC(=O)c1ccc(Br)s1	.	13µM*	0%	?	-3%	12%
NCc1nc2cccnc2n1Cc1ccccc1Cl	-8%	-2%	.	.	.	.
CCCC1(C)Nc2ccccc2-c2nc3ccccc3n21 (stereo not given)	-5%	19µM*	?	?	23%	18%
CC(C)=CCC[C@](C)(O[C@@H]1O[C@H](CO[C@@H]2OC[C@@H](O)[C@H](O)[C@H]2O)[C@@H](O)[C@H](O)[C@H]1O)C1CC[C@]2(C)C1[C@H](O)CC1[C@@]3(C)CC[C@H](O[C@@H]4O[C@H](CO)[C@@H](O)[C@H](O)[C@H]4O)C(C)(C)C3CC[C@]12C (stereo not given in full)	.	.	.	?	.	-2%
COc1ccc(NC(=O)CCNC(=O)Cn2ccc3ccccc3c2=O)cc1OC	.	-2%	-1%	-2%	-6%	0%
COc1ccc(C(=O)Nc2nc3c(s2)Cc2cc(OC)ccc2-3)cc1	-38%	?	5%	?	-1%	-8%
Cc1ccc(NC(=O)C2=CN3CCS(=O)(=O)N=C3C=C2)cc1	.	.	.	16%	.	2%
O=C(CCN1C(=O)/C(=C/C=C/c2ccccc2)SC1=S)Nc1nc2ccccc2s1	2%	?	-2%	6%	-1%	18%
SMILES	SMN2 splice enh	FLuc counter	Rab9 promoter act	ELG1 repair inh	NPC1 prom act	ELG1 genotoxic
CC(C)(C)c1ccc(-n2ncc3c2CCCC3NC(=O)c2cnccn2)cc1 (stereo not given)	.	24µM*	-14%	?	-15%	?
CC(C)c1ccc(NC(=O)c2cc3c(=O)[nH]c4ccccc4c3n2C)cc1	-1%	2%	.	.	.	.
Cc1ccc(C)c(N2CCN(C(=O)C3CCN(c4nc(-c5ccc(C(C)C)cc5)no4)CC3)CC2)c1	.	12µM*	.	.	.	.
COc1ccc(C(=O)Nc2cc(OC)cc3cccnc23)cc1	.	7.6µM*	1%[1.84 µM]	11%	0%	1%
CCCCOC(=O)c1ccc(NC(=O)c2ccc3c(c2)CCN3S(=O)(=O)c2ccccc2)cc1	-58%	0%	.	.	.	.
O=C(/C=C/c1ccc2c(c1)OCO2)c1cccnc1	.	15µM*	-1%	11%	2%	1%
COc1cc(OC)c(C(=O)Nc2ccc3ccccc3c2)cc1OC	.	4.8µM*	2.5µM*	?	?	?
CCOc1ccc(-c2cc(C(=O)N3CCCC3)c3ccccc3n2)cc1	.	0.48µM*	1.4µM*	?	3.5µM*	?
COc1ccc(OC)c(NC(=O)CSc2nnc(NC(=O)c3ccco3)s2)c1	.	27µM*	11%	-14%	8%	-3%
O=C1CC[C@H](C(=O)O)N1	5%	.	.	.	.	.
O=C(NCCc1ccccc1)c1cc(-c2cccc(Cl)c2)on1	-5%	-1%	.	.	.	.
Cc1ccc(NC(=O)Cc2ccc(-n3c(C)nc4cccnc43)cc2)c(Cl)c1	.	-1%	.	.	.	.
Cc1cc(N=Nc2ccc(Cl)cc2)cc(CN2CCCC2)c1O	.	?	22%	-10%	0%	10%
O=C(COc1ccc(N2C(=O)c3ccccc3C2=O)cc1)c1ccccc1	4%	-11%	-2%	8%	0%	0%
COc1ccccc1NC(=O)c1oc2ccc(C)cc2c1C	?	9.5µM*	?	?	?	?
COc1ccc2cc(CN(CCc3ccccc3)Cc3nnnn3Cc3ccco3)c(=O)[nH]c2c1	-8%	2%	-1%	?	-2%	-6%
COc1ccc(CNC(=O)CN2C(=O)COc3ccccc32)c(OC)c1	.	-1%	.	.	.	.
Cc1ccc(OCCCCn2cnc3ccccc32)c(C)c1	-76%	11µM*	-1%	-17%	2%	4%
COc1ccc(C2CC(c3ccccc3)=NN2C(=O)COC(=O)c2ccc(S(C)(=O)=O)cc2)cc1 (stereo not given)	.	2%	-2%	?	-1%	0%
